Sampled rows, rich in hits. Any-hit rate of the full collection: about 7.3%.
NPC1 promoter act – qHTS Assay for NPC1 Promoter Activators; Huh7 NPC1 promoter luciferase reporter, 24 h; Potency, µM (doses to about 9.22 µM), hits mostly activators; actives 2.4% (n = 320,000); also: nearly all actives have a fitted effect of over 60% in size
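Huh7 reporter cells (NPC1 promoter driving luciferase) are dosed with compound for 24 h at 37 °C, 5% CO2; luciferase detection reagent is then added and luminescence measured after 10 min at ambient temperature.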
ELG1 genotoxic – qHTS screen for small molecules that induce genotoxicity in human embryonic kidney (HEK293T) cells expressing luciferase-tagged ELG1; actives 1.3% (n = 330,000); HEK293T ELG1-luciferase reporter, luminescence, 16 h; AID 504466, 2011; Potency, µM (series often up to 46 µM), most hits filed as activators; also: nearly all actives have a fitted effect of over 60% in size
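Cells (2,000/well) expressing the ELG1-luciferase fusion are dosed by pin tool and kept 16 hr at 37 °C, 5% CO2. Signal comes from ONE-Glo luciferase reagent after 30 min at room temperature.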
SMN2 splice up – qHTS Assay for Enhancers of SMN2 Splice Variant Expression | HEK293 SMN2-luciferase splicing reporter, luminescence, 30-36 h | Potency, µM (series often up to 46.1 µM), actives largely listed as activators | actives 2.8% (n = 210,000) | AID 1458, 2008; also: nearly all actives have a fitted effect of over 55% in size
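qHTS luciferase splicing reporter: luminescence rises when SMN2 exon 7 is included in transfected HEK293 cells. Compound exposure lasted 30-36 h at 37C, with 4.5 mM final sodium butyrate as control, followed by a ONE-Glo read.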
Rab9 promoter act – qHTS Assay for Rab9 Promoter Activators; Huh7 Rab9 promoter-luciferase reporter, luminescence, 24 h; Potency, µM (series often up to 9.22 µM), hits mostly activators; actives 2.8% (n = 320,000); AID 485297, 2010; also: nearly all actives have a fitted effect of over 60% in size
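Cell-based reporter: Huh7 stable for Rab9 promoter-driven luciferase, plated in reduced-serum medium with 10% FBS at 1500 cells/well, compound-treated 24 h at 37 °C, luminescence read after 10 min reagent.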
p53 reactivation – qHTS assay for re-activators of p53 using a Luc reporter | actives 0.063% (n = 320,000) | Potency, µM (highest dose often 92.2 µM), usual class: activators | H1299 p53-A138V BP100-luciferase reporter, luminescence, 24 h | AID 504706, 2011; also: nearly all actives have a fitted effect of over 45% in size
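H1299 (p53-null), stable ts p53-A138V + BP100-Luc; 1000 cells/well, Opti-MEM/10% FBS; cpd 4 pt, 1:5; 24 h, 37 deg C, 5% CO2; detection reagent 10 min RT; luminescence.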
FLuc modulator – qHTS profiling assay for firefly luciferase inhibitor/activator using purifed enzyme and Km concentrations of substrates (counterscreen for miR-21 project) | Luciferin 4-monooxygenase (Photinus pyralis), P08659 | purified FLuc, Km substrates, luminescence inhibition | Potency, µM (series often up to 57.5 µM), most hits filed as inhibitors | actives 6.9% (n = 360,000) | AID 588342, 2011; also: nearly all actives have a fitted effect of over 55% in size
Target sequence (P08659 whole entry, looked up): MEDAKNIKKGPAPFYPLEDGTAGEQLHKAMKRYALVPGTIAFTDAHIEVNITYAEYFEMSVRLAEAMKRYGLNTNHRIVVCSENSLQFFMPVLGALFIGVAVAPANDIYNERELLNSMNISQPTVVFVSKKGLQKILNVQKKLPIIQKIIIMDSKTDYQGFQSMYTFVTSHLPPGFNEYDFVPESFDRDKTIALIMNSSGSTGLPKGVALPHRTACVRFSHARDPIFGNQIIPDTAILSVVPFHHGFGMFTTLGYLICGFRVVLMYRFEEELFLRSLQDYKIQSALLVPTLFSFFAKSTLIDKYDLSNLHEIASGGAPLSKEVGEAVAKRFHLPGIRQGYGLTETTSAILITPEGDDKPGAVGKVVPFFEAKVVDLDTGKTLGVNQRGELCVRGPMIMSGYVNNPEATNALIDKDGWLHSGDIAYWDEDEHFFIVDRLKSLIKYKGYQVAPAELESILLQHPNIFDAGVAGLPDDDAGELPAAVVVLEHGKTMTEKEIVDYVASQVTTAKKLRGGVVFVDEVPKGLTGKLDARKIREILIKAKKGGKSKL
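Biochemical qHTS of compounds, final roughly 60 µM downward over six points, against 10 nM purified firefly luciferase using Km concentrations of substrates (10 uM D-luciferin, 10 uM ATP) in Tris acetate pH 7.5 buffer; luminescence output.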
Each line names hits and unclear results; the compound was inactive in the other large screens. Calls follow the shape of the dose curve; as a rule, active = well fitted curve in the direction sought with a large enough effect; inconclusive = small, poorly fitted or top-dose-only effect, or another doubt; inactive = no such curve, though single readings can be large; an effect the other way counts as inactive or inconclusive.

Clc1ccc(-c2nc3ccccc3[nH]2)cn1	NPC1 promoter act inconclusive, Rab9 promoter act inconclusive, FLuc modulator 19µM (no result: SMN2 splice up)
O=C(Nc1cccnc1)c1noc2c1CCCC2	NPC1 promoter act inconclusive, ELG1 genotoxic inconclusive, Rab9 promoter act inconclusive, FLuc modulator inconclusive
COC(=O)c1ccc2nc(Nc3nc4c(F)cc(F)cc4s3)sc2c1	ELG1 genotoxic inconclusive, FLuc modulator 5.4µM
C/C(Cl)=C/CSc1nn2c(=O)c3ccccc3nc2s1	NPC1 promoter act inconclusive, ELG1 genotoxic inconclusive, Rab9 promoter act inconclusive, p53 reactivation inconclusive, FLuc modulator 12µM
CCOC(=O)c1noc2ncnc(Nc3ccc(C)c(F)c3)c12	none (no result: NPC1 promoter act, ELG1 genotoxic, SMN2 splice up, Rab9 promoter act, p53 reactivation)
Cc1n[nH]c(=O)c2c(NC(=O)CSc3nc4ccccc4c(=O)n3CCCOC(C)C)oc(C)c12	none (no result: SMN2 splice up)
Cc1ccc(Nc2nc(-c3sc(NC(=O)c4ccc([N+](=O)[O-])cc4)nc3C)cs2)cc1	FLuc modulator inconclusive
O=C(Nc1ccc(C(=O)N2CCCCC2)cc1)c1nsc2ccccc12	FLuc modulator 1.3µM (no result: NPC1 promoter act, ELG1 genotoxic, SMN2 splice up, Rab9 promoter act, p53 reactivation)
O=C(CSc1ccc(Cl)cc1)Nc1cccc(-c2nc3ncccc3o2)c1	none
CCn1c(NC(=S)Nc2ccccc2)nc2ccccc21	NPC1 promoter act inconclusive, Rab9 promoter act inconclusive, FLuc modulator 3.38µM
Cc1c(/C(O)=C2/C(=O)C(=O)N(CCN(C)C)C2c2ccc(C(C)C)cc2)cnn1-c1ccccc1 (stereo unspecified)	none (no result: SMN2 splice up)
COc1ccc2c(c1)CCC1C2=NN(/C(C)=C\C(C)=O)C1c1ccc(F)cc1 (stereo unspecified)	NPC1 promoter act inconclusive, ELG1 genotoxic inconclusive, Rab9 promoter act inconclusive, FLuc modulator 13.5µM
Cc1ccc2nc(NC(=O)COC(=O)c3ccncc3)sc2c1	NPC1 promoter act inconclusive, ELG1 genotoxic inconclusive, SMN2 splice up inconclusive, Rab9 promoter act inconclusive, FLuc modulator 8.49µM
O=C(c1ccccc1)c1ccc(Cn2cc(-c3ccccc3)nn2)cc1	ELG1 genotoxic inconclusive, FLuc modulator 13.5µM (no result: SMN2 splice up)
Cc1ccccc1Nc1c(-c2ccc(O)cc2)nc2c(C)cccn12	FLuc modulator inconclusive (no result: NPC1 promoter act, ELG1 genotoxic, Rab9 promoter act, p53 reactivation)
COc1ccc(S(=O)(=O)Nc2nc3ccccc3nc2Nc2cccc(C(=O)O)c2)cc1	FLuc modulator inconclusive (no result: SMN2 splice up)
CC(C)CC(=O)Nc1cccc(-c2cn3cccnc3n2)c1	FLuc modulator 23.9µM (no result: NPC1 promoter act, ELG1 genotoxic, SMN2 splice up, Rab9 promoter act, p53 reactivation)
COc1ccccc1CCNC(=O)C(=O)NCC(c1ccco1)S(=O)(=O)c1ccccc1 (stereo unspecified)	none (no result: NPC1 promoter act, ELG1 genotoxic, SMN2 splice up, Rab9 promoter act, p53 reactivation)
CC(C)c1ccc(NC(=O)c2ccc(CN3CC(=O)N4CCCCC4C3=O)cc2)cc1 (stereo unspecified)	FLuc modulator 10.7µM (no result: NPC1 promoter act, ELG1 genotoxic, SMN2 splice up, Rab9 promoter act, p53 reactivation)
CC(=O)c1ccc(NC(=O)c2ncn(-c3ccccc3)n2)cc1	none (no result: NPC1 promoter act, ELG1 genotoxic, Rab9 promoter act, p53 reactivation)
O=C(c1ccc(F)cc1)c1cc2ccc(O)cc2oc1=O	ELG1 genotoxic inconclusive, FLuc modulator 15.1µM (no result: SMN2 splice up)
O=C(CSc1nnc(NC(=O)c2ccc(F)cc2F)s1)NC1CCCC1	NPC1 promoter act inconclusive, ELG1 genotoxic inconclusive, Rab9 promoter act inconclusive, FLuc modulator 4.3µM (no result: SMN2 splice up)
N/C(Cc1cccs1)=N\OC(=O)COc1ccccc1	none
CCOc1ccc(NC(=S)N2CCC(c3ccc(C)cc3)C2)cc1 (stereo unspecified)	none (no result: SMN2 splice up)
COc1ccc(NC(=O)CSc2ccccn2)cc1OC	none (no result: NPC1 promoter act, ELG1 genotoxic, Rab9 promoter act, p53 reactivation)
O=C(COc1ccc(Br)cc1Br)NNC(=O)c1cccs1	Rab9 promoter act inconclusive, p53 reactivation inconclusive, FLuc modulator 1.9µM (no result: SMN2 splice up)
CCCCn1cc(S(=O)(=O)c2ccc(C)c(C)c2)c(=O)c2cc(F)c(N3CCN(C)CC3)cc21	none (no result: NPC1 promoter act, ELG1 genotoxic, SMN2 splice up, Rab9 promoter act, p53 reactivation)
COCC(=O)Nc1nc2ccc(C)cc2s1	NPC1 promoter act 2.51µM, ELG1 genotoxic 2.06µM, SMN2 splice up 10µM, Rab9 promoter act 1.12µM, p53 reactivation inconclusive, FLuc modulator 9.53µM
Cc1cccc(C(=O)Nc2sc3c(c2C(=O)O)CCCC3)c1	p53 reactivation inconclusive, FLuc modulator 15µM
O=C(NCc1ccco1)c1cccc(-c2nnc(-c3ccccc3)o2)c1	FLuc modulator inconclusive
COc1ccc(-c2nc3sc(CCNC(=O)c4cccc(C(F)(F)F)c4)c(C)n3n2)cc1	FLuc modulator 6.75µM (no result: NPC1 promoter act, ELG1 genotoxic, SMN2 splice up, Rab9 promoter act, p53 reactivation)
CCC12CSc3nc(Cl)ccc3N1C(=O)C(=O)N2C (stereo unspecified)	none (no result: SMN2 splice up)
